In PubChem BioAssay (NCI):
The panel holds about 83,000 compounds, 20% with a hit somewhere; the sample as a whole holds those more often.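 Cell lines were cultured in 96-well plates, exposed to a single compound concentration, and assessed for percent growth 48 hours later.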 A number with no mark means an inactive call. Activity calls are given as the source filed them. How the source made its calls: active means growth percent below 10; inactive means the rest.

Tests used:
Assay in all cases: NCI-60 one-dose screen, 48 h (100 = growth as untreated, 0 = no growth, -100 = all killed)
Conditions in all cases: 10 µM unless noted
T-47D breast = tested on: T-47D breast
BT-549 breast = tested on: BT-549 breast
MDA-MB-435 melanoma = tested on: MDA-MB-435 melanoma
MCF7 breast = tested on: MCF7 breast
HCT-116 colon = tested on: HCT-116 colon
HCC-2998 colon = tested on: HCC-2998 colon
KM12 colon = tested on: KM12 colon
SW-620 colon = tested on: SW-620 colon

SMILES	growth (T-47D breast)	growth (BT-549 breast)	growth (MDA-MB-435 melanoma)	growth (MCF7 breast)	growth (HCT-116 colon)	growth (HCC-2998 colon)	growth (KM12 colon)	growth (SW-620 colon)
Cc1ccc(C)c(NC(=O)c2sc3c(=O)[nH]cnc3c2C)c1	86.9%	80.2%	-36% (active)	62.8%	68.3%	87.7%	46.2%	
Clc1ccc(-c2nc(-c3cccs3)no2)cc1	56.9%	102%	107%	33.7%	97.8%	102%	103%	
CN(C)N1C(=O)c2c(Cl)c(Cl)c(Cl)c(Cl)c2C1=O	93%	129%	114%	95.7%	101%	102%	113%	
CCOC(=O)N1C2CCC(C2)N1C(=O)OCC	108%	101%	113%	90.1%	103%	104%	112%	
COc1cnc2c(c1)C(=O)c1c-2n(CCCN2CCCC2)c(=O)c2cc(Cl)ccc12	29.3%	44.5%	61.1%	-46.1% (active)	-92.8% (active)	62.1%	42.4%	
O=C(CCCCCCN1CC(=O)N2[C@@H](c3ccc(Cl)c(Cl)c3)c3[nH]c4ccccc4c3C[C@H]2C1=O)NO	27.9%	63.7%	47.3%	29%		61.9%	69.8%	
O=[N+]([O-])c1ccc(SSc2ccc([N+](=O)[O-])cc2Cl)c(Cl)c1	70.6%	97.4%	113%	77.3%	91.1%	106%	98%	
Cc1ccccc1Nc1n[nH]c(Cc2ccccc2)n1	101%	105%	107%	99.1%	99.9%	100%	101%	
COc1ccc(-n2nc(C(=O)Nc3ccc(F)cc3)nc2-c2cc(OC)c(OC)c(OC)c2)cc1	75.3%	73%			80.9%		96%	96.6%
CN(C)c1ccc(/C=C\c2cccc[n+]2C)cc1	14.6%	20.1%	33.6%	39.3%	19.3%	35.7%	6.97% (active)	
COc1ccc(C2=NNC(c3ccc(Oc4nc5c(c(=O)n(C)c(=O)n5C)n4C)c(OC)c3)C2)cc1 (configuration not stated)	86.3%		93%	87.6%	98.2%	102%	97.6%	109%
Cc1ccc(Nc2cc(Cl)c([N+](=O)[O-])cc2[N+](=O)[O-])cc1	1.27% (active)	31.3%	10.2%	25.9%	7.86% (active)	42.4%	45.9%	
Nc1c(C(=O)Nc2ccccc2)sc2nc3c(cc12)C(=O)CCC3	47.1%		-5.95% (active)	19.6%	23.6%	21.9%	19.9%	27.2%
CCN(CC)CCNC(=O)n1cc(-c2ccncc2)c(-c2cc(Cl)cc(OC)c2)n1	87.3%	95.6%	83.5%	87.7%	85.5%	113%	98.3%	
Clc1nnc2c3ccccc3ccn12	108%	97.9%	111%	107%	103%	115%	109%	
Cc1ccsc1C(=O)CC(=O)C(F)(F)C(F)(F)C(F)(F)F	101%		105%	96.6%	109%	111%	107%	103%
Brc1ccsc1Br	95.4%	102%	113%	103%	105%	105%	111%	
Cc1ccc([C@H]2c3[nH]c4ccccc4c3C[C@H]3C(=O)N(CCCCCCC(=O)NO)CC(=O)N23)cc1	19.5%	68%	38.3%	35.5%	15.8%	55.6%	48.2%	
COCc1nc(NS(=O)(=O)c2ccc(N)cc2)nc(C)c1Br	96.1%	106%	107%	103%	94.3%	97.1%	107%	
C=C(C)[C@@H]1CC[C@]2(C(=O)NC(COC(=O)C(Cl)Cl)(COC(=O)C(Cl)Cl)COC(=O)C(Cl)Cl)CC[C@]3(C)[C@H](CC[C@@H]4[C@@]5(C)CC[C@H](OC(C)=O)C(C)(C)[C@@H]5CC[C@]43C)[C@@H]12	31.9%		73.6%	21.4%	-16.7% (active)	66.1%	36.8%	62.1%
FC(F)(F)c1cc(-c2nnc3n2N=C(Cl)CS3)cc(C(F)(F)F)c1	84.5%	88.4%		94.3%	90.5%		109%	
C=CCOC(=O)C1=C(C)NC2=C(C(=O)CC(C)(C)C2)C1c1ccc(OC)cc1 (configuration not stated)	99%	94.1%	105%	97.4%	88.8%	116%	94.8%	
N/N=C(\C(=N\N)c1ccccc1)c1ccccc1	93%	88%	103%		101%	99.8%	105%	
COc1cc(C)c(Cl)cc1C1=NN(c2ccc(S(N)(=O)=O)cc2)C(/C=C/c2ccccc2)C1 (configuration not stated)	17.5%		62.5%	23.3%	11.5%	74.9%	34.8%	43.9%
C=C(COC(C)=O)[C@H]1CC/C(C)=C/CC/C(C)=C/CC[C@@]2(C)O[C@H]2C1	109%	105%	113%	91.1%	98.2%	112%	98.6%	

SMILES	growth (T-47D breast)	growth (BT-549 breast)	growth (MDA-MB-435 melanoma)	growth (MCF7 breast)	growth (HCT-116 colon)	growth (HCC-2998 colon)	growth (KM12 colon)	growth (SW-620 colon)
Clc1cc2nc(-c3ccccc3)c(-c3ccccc3)nc2cc1Cl	76.6%	118%	108%	78.1%	84.8%	94.1%	92%	
C=C1C[C@@]2(C)C(CC[C@]3(C)C2CC=C2C4CC(C)(C)C[C@@H](OC(=O)/C(C)=C\C)[C@]4(C(=O)O)CC[C@]23C)C(C)(C)C1=O (some centres not stated)	-11.3% (active)	-19.7% (active)	-12.4% (active)	8.17% (active)	-78.5% (active)	-79.9% (active)	3.05% (active)	
COc1cccc(N2CCN(c3ncnc4cc[nH]c34)CC2)c1	20.4%	42.9%	42.6%	46.7%	35.8%	62.7%	71.8%	
O=C(Nc1ccc(Br)cc1)c1ccc(Cl)c(Cl)c1	5.65% (active)		31.4%	20.1%	20.8%	67.7%	9.99% (active)	34.7%
C/C(=N\NC(=O)CSc1nc2ccccc2c(=O)n1CCc1ccc(S(N)(=O)=O)cc1)c1ccc(Br)cc1	91.9%		78.3%	80.5%	41.2%	90.7%	74.1%	77.3%
CC(=O)C1CCC2C3CC(C)=C4CC(O)CCC4(C)C3CCC12C (configuration not stated)		100%	109%	100%	90.7%	98.8%	109%	118%
CC1OC(n2c3ccccc3c3c4c(c5c6ccccc6[nH]c5c32)C(=O)N(CCN[C@H]2CCC[C@@H]2N)C4=O)CC(O)C1O (some centres not stated)	29%		29.2%	6.49% (active)	24.6%	17%	20.2%	
CCOC(=O)Nc1ccc2nc(Sc3ccc(Cl)cc3)sc2c1	36.4%		1.41% (active)	16.7%	30.5%	57.1%	26.9%	29%
C=CCN(CC#N)CC=C	101%		101%	95%	98.1%	118%	108%	107%
CN(C)c1nc(-c2cccs2)n2nc(-c3ccc(Cl)cc3)cc2n1	30.7%		63.1%		6.95% (active)	48.9%	72.5%	56.8%
CC(C)c1nc2ccccc2n1CC(=O)N/N=C/c1cccc(O)c1	103%		99.8%	105%	87%	104%	103%	93.6%
CCN(CC)C(=O)O/N=C(/C)c1ccccc1	110%		104%	97.1%		104%	102%	106%
CCCCn1cnc2c(SCc3ccc([N+](=O)[O-])cc3)nc(N)nc21	80%		98%	91.2%	92.5%	90.7%	97.9%	109%
CC(=O)CC(c1ccc([N+](=O)[O-])cc1)c1c(O)c2ccccc2oc1=O (configuration not stated)	95.7%		103%	102%	101%	105%	98.5%	101%
COc1ccc(/C=N/NC(N)=S)c(OC)n1	80%		101%	93.6%	99.2%	115%	102%	108%
COc1cc(/C=C/c2cc(/C=C/c3ccc(O)c(OC)c3)n(C(=O)c3ccccc3Br)n2)ccc1O	49%		-30.5% (active)	20.2%	6.9% (active)	40.9%	4.98% (active)	20.9%
Nc1ncnc2c1N=C(c1ccc3c(c1)OCO3)CC(c1ccc(Cl)cc1)N2 (configuration not stated)	55.8%		78.7%	56.6%	87.3%		71.7%	79.9%
COc1cc2c(cc1OC)-c1cc(OC)c(OC)cc1C(CN(C)C)C2 (configuration not stated)	69.3% [100 µM]		63.8% [100 µM]		70.7% [100 µM]	85.6% [100 µM]	82.1% [100 µM]	82.4% [100 µM]
CC(C)c1ccc(-c2cnc3nonc3n2)cc1	42.5%		23.7%	11.5%	10.2%	61.1%	31.2%	29.8%
N/C(=C\C(=O)n1nc(-c2ccccc2)cc1N)c1ccccc1	47%		-0.658% (active)	35%	27.4%	43.9%	30%	36.1%
CCN1CCN(Cc2ccc(NC(=O)Nc3ccc(-n4ccc5c(NC(=O)c6ccccc6)nccc54)cc3)cc2C(F)(F)F)CC1	75.6%		-61.5% (active)	-90% (active)	-83.6% (active)	68.3%	14.3%	-11.9% (active)
O=C(Nc1cccc(-n2ccc3c(NC(=O)c4ccccc4)nccc32)c1)c1ccc(Cl)c(Cl)c1	-55.4% (active)		-78.1% (active)	-83.6% (active)	-97.6% (active)	-90.9% (active)	-75.2% (active)	-80.3% (active)
CCN(CC)c1ccc(/C=N/NC(=O)c2ccc(S(C)(=O)=O)cc2)c(O)c1	30%		37.2%	8.79% (active)	18.4%	39.6%	25.9%	33.1%
CNC(=O)OC1C(O[C@H]2C[C@H]3[C@@H]4CC=C5C[C@@H](O)CC[C@]5(C)[C@H]4CC[C@]3(C)[C@H]2[C@H](C)C(=O)CCC(C)C)OCC(O)C1OC1OCC(O)C(O)C1OC(=O)c1ccc(OC)cc1 (some centres not stated)	10.2%		-25.7% (active)	3.66% (active)	8.61% (active)	67.3%	36.5%	-37.2% (active)
